From PubChem BioAssay AID1508600 (Functional Genomics Laboratory (NCATS/FGL), 2020)
The campaign covered roughly 53,000 sequences. About 3,700 (7%) were called active. Shown is part of a subset that was picked to be rich in actives. A number with no mark means an inactive call.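 The calls were made as follows: active = gene knockdowns whose robust z-score for IL-1 alpha signal is at least 2 or at most -2, so actives lie on both sides; inactive = the rest.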

assay: Components of the Cytosolic LPS Sensing Pathway: Gene Identification via Genome-wide siRNA Screen; conditions: RAW264.7 macrophages, IL-1a HTRF, actives lie on both sides, screened at 100 nM (by protocol), cells primed 5 h with Pam3CSK4 first;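 also: robust z of the log signal after scaling to non-targeting control siRNA wells of the plate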
Summary of the method: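 Three distinct siRNAs per gene were tested singly at 100 nM in RAW264.7 macrophages. Following Pam3CSK4 priming and 24 hour LipidA transfection, IL-1a secretion was read by HTRF.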

Sequence	z-score
GGAACCAGUGCUGCAUUUATT against Defb41	-2.05 (active)
GGCACAUCUCCCUAACACUTT against Mvb12b	-2.02 (active)
GGCAUCAAGUCCAUUUUUGTT against Slc12a4	0.108
CGGAACUCUGCCACAAGUUTT against Zfp36	1.27
CCUAUUUGUAGGUGAUGUUTT against B3gnt7	-0.445
CCUGGCCAUGUCGAAAGAUTT against Pla2g6	0.716
GGAGAAAGGUUUUGUUAUGTT against Gtf2h2	1.5
GGAACCUAUGGAAGGCGUATT against Ino80b	2.64 (active)
CCCACUUGUCUACAGCCUATT against Olfr1505	-2.65 (active)
CGUAGGACUGAAUCAGCUUTT against Slc13a3	-3.04 (active)
GGGCAGGGAUGUUUAGAUCTT against Homer2	0.499
CCCACAUUGCUUACCUUUCTT against Zfp523	-0.762
GGAUGUAACUGAAAGAGAATT against Fam133b	-1.11
CCCAGCUUUUCAACUUGCUTT against Tmc4	-1.19
GGUCCUUAAGUCCUUUGACTT against Cdr1os	0.894
GCUUUUGGACUGAAUCUCATT against 2210016L21Rik	2.78 (active)
GGCAGUUCAUGUUUAAAGATT against Fgfr1op2	-0.381
GCACGACACUCUGUGCAUCTT against Kyat3	0.6
GGUUCUUUCGACUUCCUGCTT against Ccbe1	-0.166
GGAUGGUACAGGUCUGGUGTT against Fgfr3	4.82 (active)
GCGAUUAACGGAUCGUACCTT against Letmd1	0.192
GGAUAGACAGAAAUUCUCATT against Flot1	1.43

Sequence	z-score
CGUGGUCUCGGACACUUUCTT against Hcn2	-0.096
GCAUACGAUGGGAAUUGUATT against Wdr5b	-1.6
CGGUACUAAACAUUACCUCTT against Olfr633	0.957
GGUCCAAGUAAUGAACUCATT against Olfr155	-1.19
GCUUGAUUAUUGUGUGUCCTT against Olfr786	-1.53
GCACAACUUAUGACUGAAATT against Emc4	1.66
GGAUUUCAAAGUGCUUUGCTT against Kifap3	3.44 (active)
GGGUAUGAUGUGAUUGCUCTT against Eif4a2	0.0435
CCACUUUCACAUGAAGUUATT against Eif2s3x	-0.7
GGUAGUGUCUAACUUCUGGTT against Zkscan17	2.13 (active)
CCCGAAUCUCAGCGUAGAATT against Gm5617	-0.853
GCCUUACUACUACAACAACTT against Prpf40b	2.08 (active)
CCUUAUGAGUCUUACGACUTT against Zfp326	1.15
GGUCCUAUUUCGGAGCUUUTT against Tnfsf14	0.365
GGCUUUUAUAGCUAAGGUUTT against Spc25	-2.18 (active)
GCAAGAGCAUGCUUACGGUTT against Ccl1	-0.324
GGUUUGAAAGGAGAAAGAGTT against Col4a6	0.366
GGGAACUGCACAAUACAAATT against Ccdc122	1.91
GGUUGCAUUGUAGGGUUGGTT against Olfr129	0.221
CGGCUGCAUUUCAACAAGGTT against Snrpc	-1.92
GGGACUACCAUUUGUUAAUTT against Tktl1	0.751
GGUUGCUAUUAUUAUUGGATT against Fnbp4	0.678

Sequence	z-score
GGUGACAUUUGAAAAUGUCTT against Slc25a12	0.411
CGUGGAUGAUACCAAAAUGTT against Igsf21	-0.73
GAAGACUUCAAUCAACCAGTT against Trim6	-0.396
GCGUGAACGUAUUUGUUACTT against Pcdhgc3	0.203
GGCCAAAUGACUGAGAUUGTT against Rcan3	1.35
GGAAACGAAGAGGAAGAAUTT against Ddit3	-0.571
CCAAAGGUGACCACAGAUUTT against Zfp444	1.13
GGGAAGAAAUAUGUUAGAUTT against Pip4p2	0.92
GGAAACACAAGUUCUAGGUTT against Gpx3	0.735
GUAAAAUGUUCACUAAAGCTT against Olfr1248	-1.14
CCAUAAACGACGAAAUGAUTT against Usp11	0.189
GGCUUCAAAGCAUGACCAGTT against Ccr1	-0.528
AAUGCAAACAAUGCAAAUGTT against Mt2	-0.174
CCGCACAGACCAUAGUAGATT against Pudp	0.261
GGUACCAAUUGAAGAUAUATT against Ncoa7	2.2 (active)
CCAAGCUUACACUAGUGUUTT against Cdk6	-0.429
GGCGAGUUCCAGAUUCUUCTT against Car3	1.69
GCUGUGUUAGAAAGCAGGCTT against 4931406H21Rik	0.927
GCAUGGAGAUUCUGUGCGGTT against Trim45	-1.13
GGGCCAGCAAGGAAAGAAUTT against Pitx2	-1.37
GCCCAUUGUUACCUUGUACTT against Klb	-2.06 (active)
GGAUCAGUACCUGUGAUGGTT against Adamdec1	-2.07 (active)

Sequence	z-score
GGGUAUUCUGUGUGUUACUTT against Hsd3b1	2.06 (active)
CGAGCCUCUGUGAUAUCCATT against Cst11	-2.69 (active)
GGACGAUUCCCAGUUUCUGTT against Phf1	1.25
GGUCCUGGAAUCUCAAAAUTT against Entpd1	-0.506
GGUAUUCUUUGAAGAAAACTT against Tbc1d14	1.17
GCAUAGCUAACUCAGCAUATT against Map2k2	1.09
GCCAAUAGUAACCAGCCAGTT against Prkab1	-2.07 (active)
GGAAUUUCAGGAGAUACUGTT against C1qtnf12	-1.04
CCGCAUGAACUUCCUACAGTT against Ugt1a1	1.2
GGGCAGAAAACAACUGGAATT against Pappa	-1.1
GCUCAAUUGUUCUUCUUUUTT against Olfr806	-1.13
CCAAGGAGCAUUCUUUGGUTT against 1700024B05Rik	-0.0487
GGCUAUUUUGGCUUGUAAATT against Jam2	-0.504
GCUGGCGGAGCAAACUCAATT against Foxd3	0.756
GCUACAGCAGACAUAGAAATT against Sparcl1	0.0109
GCAGUUACAGGAAAUCGAGTT against Cdr2	-0.746
GGUAAACAGAAUAGAAUCCTT against Lcmt1	0.622
GGUUCAUCAAACUUGCUUGTT against Olfr1312	0.569
GGUAUUGACAGGGAUCUGATT against Limk1	1.19
GGUACAUGAUUACCAGCCUTT against Sdk2	-2.26 (active)
GCCAUAAGAUGCUACAGUGTT against Tubb6	1.53
GCUACUCCAUUUACAUCUATT against H2bc1	-0.122

Sequence	z-score
GGAACUUUUUCAGAGCUCUTT against Senp3	-1.6
CCCUAUUUGUCAGCGGUCUTT against Rbpms	-1.94
GCAGAGCGGGAUUUCAUUCTT against Sh3glb2	-1.23
GCUUUAUCCACAGGUGCCATT against Olfr1350	-1.9
GGAGGACGUAUCAUUACAUTT against Twf1	1.95
GGUUUGUUUUUGUUCGUUUTT against Cytip	-0.067
GCUUCGACAUUGUUAGUUATT against Ammecr1	0.322
GGAUUUGUUCAAAUAACAGTT against Lsm14a	-0.664
GGAGGAUCACCCAUCAAAUTT against Oxct1	-0.083
GGAGAUGAAAAAAACGAGCTT against Rxylt1	-0.222
UAUUUCUCCCUUGCUGGUATT against Gm5168	1.18
GCAUACGAUAUCACCAUAUTT against Dsg1a	0.173
CCCAUGACUAUCCAAACAATT against Kcnmb2	-1.52
GAUUCUUGUCGCUCAUAGCTT against Vmn1r52	-0.535
GGGAUGUCUUCCUAUACAGTT against Cope	-2.78 (active)
CGAUCGAAUCCUUAAGUACTT against Ttll1	-0.0193
GGACUUUCUUAACUACACUTT against Slc2a3	0.865
GGAGAAAACCUAGAAAUUUTT against Galnt1	0.238
GCUAUGGUAGCUGAUAACATT against Rell1	1.21
GGUCAUCCUCAAGAUGAAGTT against Zfp819	-2.82 (active)
